D2 PAM-1: positively modulates the human D2 dopamine receptor allosterically. P14416. HEK293 T-REx D2, calcium flux, EC20 dopamine potentiation. potentiation, % at 10 µM. 0.34% of 340,000 active. AID 485347;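 active means potentiation over 3 SD above the plate norm, cut at about 30% in these data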
Target sequence (P14416 whole entry, looked up): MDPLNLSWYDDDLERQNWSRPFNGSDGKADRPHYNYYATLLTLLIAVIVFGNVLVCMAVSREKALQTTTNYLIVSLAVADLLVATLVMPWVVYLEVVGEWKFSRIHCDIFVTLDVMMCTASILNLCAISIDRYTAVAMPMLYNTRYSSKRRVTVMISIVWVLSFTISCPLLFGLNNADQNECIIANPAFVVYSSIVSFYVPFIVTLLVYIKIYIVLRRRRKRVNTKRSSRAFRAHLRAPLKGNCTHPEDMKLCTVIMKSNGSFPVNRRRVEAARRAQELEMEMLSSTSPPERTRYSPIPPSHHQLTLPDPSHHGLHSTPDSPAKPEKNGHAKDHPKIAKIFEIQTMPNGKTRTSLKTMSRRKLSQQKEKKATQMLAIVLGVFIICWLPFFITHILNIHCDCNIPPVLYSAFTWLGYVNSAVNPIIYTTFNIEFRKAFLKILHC
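Tetracycline-induced HEK293 T-REx cells force-coupled to calcium signalling expressed D2; compounds were pin-added after a 10 s baseline, read kinetically 180 s, then an EC20 dopamine challenge followed with a further 180 s calcium read.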
D2 PAM-2: positive allosteric modulators of human D2 dopamine receptor; DiscoveRx D2 beta-arrestin cells, luminescence, 90 min; 100% = 57 uM dopamine signal; potentiation, % (test concentration not listed); 0.23% of 360,000 active; in the data active means potentiation above about 50%; inconclusive means mostly about 30% to 49%
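PathHunter D2 cells, attached overnight at 37 deg C, received compound in DMSO plus dopamine at EC20 (50 nM final) for 90 min at 37 deg C. Beta-arrestin recruitment was read as luminescence after 1 h with detection reagent at ambient temperature.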
D2 ag-1: agonists of human D2 dopamine receptor; P14416; HEK293 T-REx D2 cells, calcium flux agonist mode; activation, % at 2 µM; 0.53% of 340,000 active; AID 485358;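 active means activation over 3 SD above normal in the single-dose calcium agonist read, cut at about 30% in these data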
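Agonism scored from kinetic calcium signal (1 read/sec, 180 s) following compound pin transfer, after a 10 s baseline. Cells: HEK293 Trex line expressing inducible D2 receptor coupled to calcium, dye-loaded after overnight culture at 30 C.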
D2 ag-2: activates the human D2 dopamine receptor; P14416; DiscoveRx PathHunter D2 beta-arrestin, luminescence, 90 min; 100% = 57 uM dopamine signal; activation, % (test concentration not listed); 0.084% of 360,000 active; in the data active means activation above about 40%; inconclusive means between about 15% and that limit
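Agonist mode: compounds alone added to overnight-plated D2 PathHunter cells for 90 min at 37 C, with 57 uM final dopamine (EC100) defining full response. Beta-arrestin recruitment detected by chemiluminescent reagent, read after 1 h at ambient temperature.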
D2 antagonist: antagonizes the human D2 dopamine receptor. P14416. HEK293 TREx D2 cells, calcium flux, dopamine EC80. inhibition, % at 10 µM. 2% of 340,000 active. AID 485344; in the data active means inhibition above about 30%; inactive means below that, where a call was filed
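Cells plated overnight at 30 C with tetracycline; no-wash calcium dye, 30–90 min RT; 10 s baseline; compound pinned; 180 s read; EC80 dopamine added; another 180 s read.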
Hits are given with their value; i = inactive; ? = inconclusive; nt = no result shown. The list is not random: actives were taken first. Their share in the collection is about 2.4%.

SMILES	D2 PAM-1	D2 PAM-2	D2 ag-1	D2 ag-2	D2 antagonist
CN1CCN(C(c2ccccn2)c2cc(Cl)c3cccnc3c2O)CC1 (configuration not stated)	i	i	i	i	i
CC(=O)Nc1ccccc1C(=O)N1CC(C)OC(C)C1 (configuration not stated)	40	i	i	i	i
CCn1cc(C(=O)OCC(=O)Nc2ccc(C(C)C)cc2)c(=O)c2ccc(C)nc21	nt	i	nt	i	nt
O=C(NC(NC(=S)Nc1cccc(Cl)c1)C(Cl)(Cl)Cl)OCc1ccccc1 (configuration not stated)	i	i	i	i	78
O=C(Cc1c(F)cccc1Cl)Nc1cccc(S(=O)(=O)NC2=NCCCCC2)c1	i	i	i	i	31.1
COc1ccccc1N1CCN(C2CCCN(Cc3ccc(Cl)cc3)C2)CC1 (configuration not stated)	i	i	i	i	37
CN(C/C=C/c1ccccc1[N+](=O)[O-])Cc1ccccc1	i	i	i	i	57
CC1(C)C(=O)Nc2ccccc2N1C(=O)COC(=O)C1CCCCC1	i	i	i	i	i
N/C(=N\OC(=O)c1cc(Cl)ccc1Cl)c1cccnc1	i	73	nt	?	nt
Cc1ccc2c(c1)NC(=O)C(CC(=O)NCCCN1CCN(c3cc(Cl)ccc3C)CC1)O2 (configuration not stated)	i	i	i	i	53
COc1cccc(C(=O)c2ncc(C(F)(F)F)cc2Cl)c1	36	i	i	i	i
COc1ccc(S(=O)(=O)N2CCCCC2)cc1NC(=O)Cn1cnc2c1c(=O)n(C)c(=O)n2C	nt	i	nt	i	nt
CCOc1cccc2sc(Nc3nc4ccc(NC(C)=O)cc4s3)nc12	i	i	i	i	30.8
COc1ccc(OC)c(NC(=O)CN2C(=O)NC3(CCOc4ccccc43)C2=O)c1 (configuration not stated)	i	i	i	i	i
COc1ccccc1NC(=O)Nc1nc(C(N)C2CCCCC2)cs1 (configuration not stated)	nt	i	nt	i	nt
COc1cc(NS(=O)(=O)c2ccc(NC(=O)/C(=C\c3ccccc3OC)NC(=O)c3ccccc3)cc2)nc(OC)n1	i	i	i	i	32
O=C(COc1ccc(Cl)cc1Cl)NC(=O)N1CCCCC1	i	i	i	i	32
Oc1cc(-c2ccccc2)c2ccccc2c1	i	i	i	45.5	i
Cc1cccc(NS(=O)(=O)c2ccc(-c3ccc(=O)[nH]n3)o2)c1	nt	i	nt	i	nt
O=C(NCCN1CCOCC1)c1cccc(Cl)c1	i	i	i	i	33
O=C(C1CC1)N1CCc2cc(Br)cc(S(=O)(=O)N3CCN(c4ccccc4)CC3)c21	i	nt	i	nt	nt
Cc1ccc(C(=S)N2CCN(Cc3ccccc3)CC2)cc1	i	i	i	i	65
O=C(CSc1nnc(CNC(=O)c2c(F)cccc2Cl)o1)NC1CCCCC1	i	i	i	i	i
O=C(Nc1ccccc1)Nc1ccccc1Br	i	i	i	i	42
Cc1cc(C)cc(OCC(=O)N(Cc2ccc(C)o2)C2CCS(=O)(=O)C2)c1 (configuration not stated)	i	nt	i	nt	nt
SMILES	D2 PAM-1	D2 PAM-2	D2 ag-1	D2 ag-2	D2 antagonist
CCOC(=O)c1ccc(NC(=O)N2CCN(Cc3ccccc3)CC2)cc1	i	i	i	i	44
Cc1ccc(-c2nc3cnccn3c2Nc2ccc3c(c2)OCO3)o1	i	i	i	i	36
CC(NCC(=O)Nc1cc(S(=O)(=O)N2CCOCC2)ccc1N1CCOCC1)c1ccco1 (configuration not stated)	i	i	i	i	64
CN1CCN(C2Cc3cc(F)ccc3Sc3ccc(Cl)cc32)CC1 (configuration not stated)	nt	i	nt	i	nt
CCCC(C)c1nnc(NC(=O)CCS(=O)(=O)Cc2ccccc2)s1 (configuration not stated)	i	i	i	i	i
Cc1nc(COc2ccc(C(=O)NCc3ccccc3CN3CCCCC3)cc2)cs1	i	i	i	i	i
C=CCc1cccc(C=Nc2cc(Br)ccc2O)c1O	i	72	i	?	i
Cc1ccc2c(cnn2C(=O)CCCC(=O)NCc2ccc(Cl)cc2)c1	i	i	i	i	i
CCOC(=O)C1CCCN(S(=O)(=O)c2ccc(S(N)(=O)=O)cc2)C1 (configuration not stated)	51	i	i	i	i
CCCn1c(SCC(=O)NCCCN2CCCC2=O)nc2ccccc2c1=O	nt	i	nt	i	nt
COc1ccc(Br)cc1/C=C/C(=O)Nc1ccc(C)cc1	i	i	i	i	73.6
CC(C)c1ccc(NC(=O)NCc2ccc(F)cc2)cc1	i	i	i	i	i
COC(CNC(=O)c1cccc2c1C(=O)N(Cc1cccnc1)C2)OC	i	i	i	i	i
S=C1Cc2ccccc2C(c2ccc(Cl)cc2)N1 (configuration not stated)	i	i	i	i	33
COc1cc(NC(=O)c2c(F)cccc2F)c(Cl)cc1Cl	i	i	i	i	i
CCOC(=O)c1c(NC(=S)Nc2cccnc2)sc(C)c1C	i	i	i	i	i
O=C(O)CC(NC(=O)C1CCCCC1)c1cc([N+](=O)[O-])ccc1Cl (configuration not stated)	i	i	i	i	i
N/C(=N\OC(=O)c1ccccc1Cl)c1cccnc1	i	96	i	i	i
CC(=O)Nc1sc(N/N=C\c2ccccc2F)nc1-c1cccs1	i	64	i	?	i
Cc1cc(NC(=O)CCC(=O)N(Cc2ccccc2)C2(C(=O)NC3CCCCC3)CCCC2)no1	i	i	i	i	44
CC1CN(C(=O)COC(=O)c2ccc(NC(=O)CC#N)cc2)CC(C)O1 (configuration not stated)	i	i	i	i	i
CC(=O)Nc1ccc(S(=O)(=O)N2CCCN(S(=O)(=O)c3ccc(C)cc3)CC2)cc1	i	i	i	i	31
CC(C)c1nnc(NC(=O)CC(=O)Nc2ccccc2C(=O)O)s1	i	i	i	i	i
CSc1ccc(OC2CCCCC2NS(=O)(=O)c2ccccc2)cc1 (configuration not stated)	i	i	i	i	i
CCOC(=O)c1c(SCC(=O)Nc2nc3ccccc3s2)nc(=O)[nH]c1C	i	nt	i	nt	nt
SMILES	D2 PAM-1	D2 PAM-2	D2 ag-1	D2 ag-2	D2 antagonist
CC(=O)c1ccc(OCC(O)CN(C)CCOc2ccc(Br)cc2)cc1 (configuration not stated)	i	i	i	i	44
COc1ccc(N2C(=O)CSC23CCCCC3)cc1	i	i	i	i	33
CC(C)OCc1cc(CN2CCN(c3ccccc3)CC2)c(O)c2ncccc12	i	nt	i	nt	nt
Cc1cc(C)cc(NS(=O)(=O)c2cc(Br)cnc2N)c1	i	i	i	i	32
CN(C)CCCN1c2ccccc2Sc2ccc(C(F)(F)F)cc21	i	i	i	i	95
COc1ccccc1/C=C\C(=O)NCC(=O)N/N=C/c1cccc(OC)c1O	i	i	i	i	49.5
Fc1ccc(/C=N/n2c(C3CCCCC3)n[nH]c2=S)cc1	i	i	i	?	50

High-throughput results as filed in PubChem BioAssay.
